# In PubChem BioAssay:
# Activity calls are given as the source filed them. Rule as the data show it, unless noted: active = inhibition above about 80%; inactive = the rest.
# Tests used:
# [1] = growth inhibition, single agent or in combination, cell-based, chromothripsis tumors, cisplatin or BGB combos (AID 1671449); conditions: LFS_MB_P medulloblastoma cells;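 also: cells exposed for 96 hours; 0% = vehicle DMSO and 100% = killing by high DMSO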
# [2] = growth inhibition, single agent and combos, cell-based, chromothripsis tumors, cisplatin or BGB combos (AID 1671450); conditions: HDN33 neuroblastoma cells, stronger effect = higher value;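 also: cells exposed to compound for four days; 0% = vehicle DMSO and 100% = cell killing by high DMSO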
# [3] = growth inhibition, single agents and combos, ICB984, cell-based, cisplatin or BGB combos, synergistic combos for chromothripsis tumors (AID 1671451; call rule not given here;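 also: cells exposed for 96 hours before readout; 0% = vehicle DMSO and 100% = killing by high DMSO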); conditions: ICB984 medulloblastoma cells, drug combinations, stronger effect = higher value
# [4] = growth inhibition, single agents and combos, LFS_MB_1R, cell-based, cisplatin or BGB combos, synergistic combos for chromothripsis tumors (AID 1671452); conditions: LFS_MB_1R medulloblastoma cells, stronger effect = higher value;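 also: cells exposed for 96 hours before readout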
# [5] = growth inhibition, single agents and combos, HTB85, cell-based, BGB or cisplatin IC20 combos, synergistic combos for chromothripsis tumors (AID 1671453); conditions: HTB85 osteosarcoma cells, drug combinations, stronger effect = higher value;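 also: cells exposed for 96 hours before readout; 0% = vehicle DMSO and 100% = high DMSO killing control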
# [6] = growth inhibition, single agents and combos, CRL2098, cell-based, BGB or cisplatin IC20 combos, synergistic combos for chromothripsis tumors (AID 1671454); conditions: CRL2098 osteosarcoma cells, drug combinations, stronger effect = higher value;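 also: cells exposed for 96 h before readout; 0% = vehicle DMSO and 100% = killing by high DMSO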
# [7] = growth inhibition, single agents and combos, HD-MB03, cell-based, BGB or cisplatin IC20 combos, synergistic combos for chromothripsis tumors (AID 1671455; in the data active = inhibition above about 83%;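 also: 0% = vehicle DMSO and 100% = high DMSO as cytotoxic control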); conditions: HD-MB03 medulloblastoma cells, stronger effect = higher value
# [8] = growth inhibition, single agents and combos, UWB1.289, cell-based, BGB or cisplatin combos, synergistic combos for chromothripsis tumors (AID 1671456); conditions: UWB1.289 ovarian carcinoma cells, stronger effect = higher value;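 also: cells exposed to compound for four days; 0% = vehicle DMSO and 100% = killing by high DMSO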
# [9] = growth inhibition, single agents and combos, LFS_MB_2R, cell-based, cisplatin combos, synergistic combos for chromothripsis tumors (AID 1671457); conditions: LFS_MB_2R medulloblastoma cells, stronger effect = higher value;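 also: cells exposed to compound for four days before readout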
# [10] = growth inhibition, MDA-MB-436, cell-based, BGB or cisplatin combos, synergistic combos for chromothripsis tumors (AID 1671458; call rule not given here;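 also: cells exposed for 96 hours; 0% = vehicle DMSO and 100% = killing by high DMSO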); conditions: MDA-MB-436 breast carcinoma growth inhibition, drug combinations, stronger effect = higher value
# [11] = UWB1.289_BRCA1 ovarian cancer growth, cell-based, BGB or cisplatin combinations (AID 1671459); conditions: UWB1.289 BRCA1 ovarian carcinoma, drug combinations, stronger effect = higher value
# [12] = drug combination toxicity in non-malignant astrocytes – cell-based, BGB or cisplatin IC20 combos, cytotoxicity control for chromothriptic childhood tumor combination screen (AID 1671460); conditions: Human astrocytes, viability inhibition, drug combinations, at 0.5 µM, stronger effect = higher value;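 also: cells exposed to compounds for 96 hours before viability readout; 0% = vehicle and 100% = killing control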
# [13] = BT084 cell growth, single and combined drugs, ICGC_MB145, cisplatin and BGB IC40 combos (AID 1671461); conditions: BT084 medulloblastoma cells, drug combinations, stronger effect = higher value;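 also: cells exposed to drugs for 96 hours; 0% = vehicle DMSO and 100% = high DMSO full killing control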
# [14] = RCMB18 cell growth, single agent and combined, cisplatin and BGB IC40 combos (AID 1671462); conditions: RCMB18 medulloblastoma cells, stronger effect = higher value;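 also: cells exposed to compound for four days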
# [15] = CRL1545 cell growth, single agent and combined, cisplatin and BGB IC20 combos (AID 1671464); conditions: CRL1545 osteosarcoma cells, stronger effect = higher value;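 also: cells exposed to compound for 96 hours before readout; 0% = vehicle DMSO and 100% = high DMSO killing control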
# [16] = at 0.5 µM, stronger effect = higher value
# [17] = measured here: combination with BGB IC20, at 0.005 µM
# [18] = measured here: combination with BGB IC40, at 0.005 µM
# [19] = measured here: combination with BGB IC40, at 0.05 µM
# [20] = measured here: combination with cisplatin, at 0.5 µM, stronger effect = higher value
# [21] = measured here: combination with cisplatin, at 5 µM, stronger effect = higher value
# [22] = measured here: with BGB IC20 combination, at 0.5 µM
# [23] = measured here: with cisplatin IC20 combination, at 0.5 µM
# [24] = measured here: 5 uM single agent, at 5 µM
# [25] = measured here: combination with cisplatin, at 0.5 µM
# [26] = measured here: combination with cisplatin, at 5 µM
# [27] = measured here: with BGB IC20, at 0.5 µM
# [28] = measured here: with BGB IC20, at 5 µM
# [29] = measured here: with cisplatin IC20, at 0.5 µM
# [30] = measured here: with cisplatin IC20, at 5 µM
# [31] = measured here: combination with BGB at IC20, at 0.5 µM
# [32] = measured here: combination with cisplatin at IC20, at 0.5 µM
# [33] = measured here: combo with BGB at IC20, at 0.5 µM
# [34] = measured here: combo with cisplatin at IC20, at 0.5 µM
# [35] = measured here: inhibition with BGB combination, at 0.05 µM
# [36] = measured here: inhibition with cisplatin combination, at 0.05 µM
# [37] = measured here: BGB combination, at 0.5 µM
# [38] = measured here: BGB combination, at 5 µM
# [39] = measured here: cisplatin combination, at 0.5 µM
# [40] = measured here: cisplatin combination, at 5 µM
# [41] = BGB combination, concentration series, at 5 µM
# [42] = cisplatin combination, concentration series, at 5 µM
# [43] = measured here: combo with BGB IC20
# [44] = measured here: combo with cisplatin IC20
# [45] = cisplatin combination, at 0.5 µM
# [46] = measured here: BGB IC40 combination 0.05 uM, at 0.05 µM
# [47] = measured here: BGB IC40 combination, at 0.05 µM
smiles,measurement,setting,value
O=C(CCSc1nc2ccccc2c(=O)[nH]1)NC1CCC(c2nnc(-c3ccccc3)o2)CC1 (stereo unspecified),inhibition,[1]; [16],-18.8% (inactive)
same,inhibition,[1]; [17],-14.4%
same,inhibition,[1]; [18],-25.3%
same,inhibition,[1]; [19],-55.5%
same,inhibition,[1]; [20],-16.2%
same,inhibition,[1]; [21],-49.7%
same,inhibition,"[2]; BGB combo, at 5 µM",11.8%
same,inhibition,[2]; at 0.5 µM,16.1% (inactive)
same,inhibition,"[2]; cisplatin combo, at 5 µM",29.6%
same,inhibition,[2]; [22],8.27%
same,inhibition,[2]; [23],21.3%
same,inhibition,"[2]; single agent, at 5 µM",32.4%
same,inhibition,"[3]; BGB IC20 combo, at 0.005 µM",-2.22%
same,inhibition,"[3]; BGB IC40 combo, at 0.005 µM",-49.4%
same,inhibition,"[3]; BGB IC40 combo, at 0.05 µM",-27.2%
same,inhibition,[3]; at 0.5 µM,-25.5% (inactive)
same,inhibition,"[3]; cisplatin combo, at 0.05 µM",-31.8%
same,inhibition,"[3]; cisplatin combo, at 0.5 µM",-22.3%
same,inhibition,"[3]; cisplatin combo, at 5 µM",-10.9%
same,inhibition,[3]; [24],-18.3%
same,inhibition,[4]; at 0.5 µM,-14.6% (inactive)
same,inhibition,[4]; [19],6.03%
same,inhibition,[4]; [25],-5.82%
same,inhibition,[4]; [26],-21.2%
same,inhibition,[5]; at 0.5 µM,2.93% (inactive)
same,inhibition,[5]; [27],-9.32%
same,inhibition,[5]; [28],-14.4%
same,inhibition,[5]; [29],5.46%
same,inhibition,[5]; [30],-13.6%
same,inhibition,"[5]; single agent, at 5 µM",0.754%
same,inhibition,[6]; at 0.5 µM,-30.9% (inactive)
same,inhibition,[6]; [31],-25.3%
same,inhibition,[6]; [32],-55.1%
same,inhibition,[7]; at 0.5 µM,5.94% (inactive)
same,inhibition,[7]; [33],-6.25%
same,inhibition,[7]; [34],23%
same,inhibition,[8]; at 0.5 µM,10.2% (inactive)
same,inhibition,[8]; [35],-3.32%
same,inhibition,[8]; [36],13%
same,inhibition,[9]; at 0.5 µM,-3.45% (inactive)
same,inhibition,[9]; [25],-13.5%
same,inhibition,[9]; [26],-4.17%
same,inhibition,[10]; at 0.5 µM,4.84% (inactive)
same,inhibition,[10]; [37],-2.01%
same,inhibition,[10]; [38],-13.2%
same,inhibition,[10]; [39],5.45%
same,inhibition,[10]; [40],-2.11%
same,inhibition,[11]; [41],9.22%
same,inhibition,[11]; at 0.5 µM,8.17% (inactive)
same,inhibition,[11]; [42],-16.8%
same,inhibition,[12],41.8% (inactive)
same,inhibition,[12]; [43],31.3%
same,inhibition,[12]; [44],43.3%
same,inhibition,[13]; at 0.5 µM,-6.61% (inactive)
same,inhibition,[13]; [45],-27.5%
same,inhibition,"[13]; cisplatin combination, at 5 µM",2.51%
same,inhibition,[13]; [46],-56.9%
same,inhibition,"[13]; single agent, at 5 µM",-15.2%
same,inhibition,[14]; at 0.5 µM,-4.49% (inactive)
same,inhibition,"[14]; cisplatin combo, at 5 µM",16.1%
same,inhibition,[14]; [47],-6.16%
same,inhibition,[14]; [25],22.5%
same,inhibition,"[14]; single agent, at 5 µM",-14.1%
same,inhibition,[15]; at 0.5 µM,-21.1% (inactive)
same,inhibition,[15]; [22],-27%
same,inhibition,[15]; [23],-20%
same,inhibition,"[15]; single agent, at 0.05 µM",24.5%
same,inhibition,"[15]; single agent, at 5 µM",-45%
COc1cccc2c1C(=O)c1c(O)c3c(c(O)c1C2=O)CC(O)(C(=O)CO)CC3OC1CC(N)C(OC2CCCCO2)C(C)O1 (stereo unspecified),inhibition,[1]; [16],-32.3% (inactive)
same,inhibition,[1]; [17],9.11%
same,inhibition,[1]; [18],-11.4%
same,inhibition,[1]; [19],-11.1%
same,inhibition,[1]; [20],-47.4%
same,inhibition,[1]; [21],110%
same,inhibition,"[2]; BGB combo, at 5 µM",97.2%
same,inhibition,[2]; at 0.5 µM,23.8% (inactive)
same,inhibition,"[2]; cisplatin combo, at 5 µM",99.2%
same,inhibition,[2]; [22],21.1%
same,inhibition,[2]; [23],4.67%
same,inhibition,"[2]; single agent, at 5 µM",99%
same,inhibition,"[3]; BGB IC20 combo, at 0.005 µM",-23.2%
same,inhibition,"[3]; BGB IC40 combo, at 0.005 µM",-47.6%
same,inhibition,"[3]; BGB IC40 combo, at 0.05 µM",94.7%
same,inhibition,[3]; at 0.5 µM,-38.2% (inactive)
same,inhibition,"[3]; cisplatin combo, at 0.05 µM",94.5%
same,inhibition,"[3]; cisplatin combo, at 0.5 µM",-60.7%
same,inhibition,"[3]; cisplatin combo, at 5 µM",-43.3%
same,inhibition,[3]; [24],-14.9%
same,inhibition,[4]; at 0.5 µM,60.2% (inactive)
same,inhibition,[4]; [19],-55.1%
same,inhibition,[4]; [25],53.5%
same,inhibition,[4]; [26],95%
same,inhibition,[5]; at 0.5 µM,56.2% (inactive)
same,inhibition,[5]; [27],23.4%
same,inhibition,[5]; [28],99%
same,inhibition,[5]; [29],91%
same,inhibition,[5]; [30],99.6%
same,inhibition,"[5]; single agent, at 5 µM",99.2%
same,inhibition,[6]; at 0.5 µM,30.1% (inactive)
same,inhibition,[6]; [31],85.5%
same,inhibition,[6]; [32],33.2%
same,inhibition,[7]; at 0.5 µM,70.5% (inactive)
same,inhibition,[7]; [33],69.8%
same,inhibition,[7]; [34],77.2%
same,inhibition,[8]; at 0.5 µM,12.2% (inactive)
same,inhibition,[8]; [35],26.6%
same,inhibition,[8]; [36],-27.7%
same,inhibition,[9]; at 0.5 µM,-17% (inactive)
same,inhibition,[9]; [25],-2.89%
same,inhibition,[9]; [26],86.3%
same,inhibition,[10]; at 0.5 µM,24.8% (inactive)
same,inhibition,[10]; [37],4.22%
same,inhibition,[10]; [38],64.7%
same,inhibition,[10]; [39],26.1%
same,inhibition,[10]; [40],84.5%
same,inhibition,[11]; [41],94.3%
same,inhibition,[11]; at 0.5 µM,16.1% (inactive)
same,inhibition,[11]; [42],96.5%
same,inhibition,[12],50% (inactive)
same,inhibition,[12]; [43],42.8%
same,inhibition,[12]; [44],39.2%
same,inhibition,[13]; at 0.5 µM,2.98% (inactive)
same,inhibition,[13]; [45],23.2%
same,inhibition,"[13]; cisplatin combination, at 5 µM",-6.21%
same,inhibition,[13]; [46],-28.8%
same,inhibition,"[13]; single agent, at 5 µM",27%
same,inhibition,[14]; at 0.5 µM,21.9% (inactive)
same,inhibition,"[14]; cisplatin combo, at 5 µM",71.1%
same,inhibition,[14]; [47],-38.8%
same,inhibition,[14]; [25],44.2%
same,inhibition,"[14]; single agent, at 5 µM",71.6%
same,inhibition,[15]; at 0.5 µM,91.3% (active)
same,inhibition,[15]; [22],85.6%
same,inhibition,[15]; [23],94.1%
same,inhibition,"[15]; single agent, at 0.05 µM",-29.5%
same,inhibition,"[15]; single agent, at 5 µM",99.5%
